Source: PubChem
In the library only some 2.4% were active in any assay of this set; here they are far more common.
CHT PAM – allosteric activators of human choline transporter CHT. B-score at 10 µM. hit rate 0.49% among 310,000. CHT-expressing cells, membrane potential dye, choline EC20; active compounds read high; LV-AA mutant CHT in HEK293 cells. AID 488977. Q9GZV3;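 active = initial fluorescence not abnormally high and integrated response B-score, plate-corrected, over 3 SD above library mean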
CHT inh – inhibitors of human choline transporter CHT | CHT-expressing cells, membrane potential dye, choline response; active compounds read low | hit rate 0.86% among 310,000 | B-score at 10 µM | AID 488975;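 active = B-score over 3 SD under the library average, and starting fluorescence ratio not unusually high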;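 also: choline stimulus applied at its EC90 after an EC20 pre-addition; B-score computed on integrated fluorescence ratio after choline addition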
TMEM16A inh – mouse TMEM16A channel inhibition, primary screen | Q8BHY3 | HEK293 TMEM16A/YFP iodide influx fluorescence, ionomycin | normalized B-score (activity score, 25-100; higher = stronger inhibition) at 10 µM | hit rate 1.2% among 310,000;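 active = ratio plate-corrected score three or more library SD toward inhibition, starting fluorescence score within five deviations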;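 also: score derived from kinetic fluorescence span divided by baseline fluorescence per well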
Target sequence (Q8BHY3 whole entry, looked up): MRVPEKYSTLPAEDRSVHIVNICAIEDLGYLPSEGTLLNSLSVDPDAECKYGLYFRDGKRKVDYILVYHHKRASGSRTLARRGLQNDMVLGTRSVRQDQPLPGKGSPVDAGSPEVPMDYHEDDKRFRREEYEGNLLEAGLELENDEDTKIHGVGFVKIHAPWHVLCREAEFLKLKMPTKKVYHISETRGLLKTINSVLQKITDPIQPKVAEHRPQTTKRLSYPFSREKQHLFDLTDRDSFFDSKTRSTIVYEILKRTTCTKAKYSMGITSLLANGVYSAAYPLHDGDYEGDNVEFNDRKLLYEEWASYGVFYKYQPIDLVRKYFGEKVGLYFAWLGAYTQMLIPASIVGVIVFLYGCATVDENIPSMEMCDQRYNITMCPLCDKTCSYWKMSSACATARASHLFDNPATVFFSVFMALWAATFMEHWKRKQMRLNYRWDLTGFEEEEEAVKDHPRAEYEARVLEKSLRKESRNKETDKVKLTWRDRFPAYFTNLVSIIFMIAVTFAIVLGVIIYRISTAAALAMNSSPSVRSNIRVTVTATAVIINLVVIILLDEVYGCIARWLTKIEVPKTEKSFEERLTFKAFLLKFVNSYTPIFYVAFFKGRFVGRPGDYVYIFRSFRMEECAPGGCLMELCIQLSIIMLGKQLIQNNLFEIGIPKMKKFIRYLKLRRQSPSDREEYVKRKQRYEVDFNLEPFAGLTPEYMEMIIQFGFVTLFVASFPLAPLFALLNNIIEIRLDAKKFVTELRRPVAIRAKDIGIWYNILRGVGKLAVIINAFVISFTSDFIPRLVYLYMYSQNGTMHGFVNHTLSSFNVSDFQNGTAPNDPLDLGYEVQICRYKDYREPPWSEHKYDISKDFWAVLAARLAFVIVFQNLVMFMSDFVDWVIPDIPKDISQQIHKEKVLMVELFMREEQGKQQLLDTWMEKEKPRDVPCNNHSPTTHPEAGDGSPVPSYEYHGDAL
ANO1 activ – mouse TMEM16A channel activation, primary screen | HEK293 TMEM16A/YFP-H148Q/I152L, iodide quench fluorescence; active compounds read low | B-score at 10 µM | hit rate 0.3% among 340,000 | AID 623877;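 active = fluorescence-ratio B-score plate-corrected deviation score at least 3 library SD below zero, with starting fluorescence score within 5 deviations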;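 also: channel opened by trigger with iodide after compound preincubation; score built on the fluorescence ratio of max minus min over baseline; more negative score means more quench and so TMEM16A activation or potentiation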
CHT inh conf – confirmation of human choline transporter CHT inhibitors; shares compounds with CHT inh; CHT-expressing cells, choline membrane potential dye; LV-to-AA substituted CHT, HEK293 cells; CHT activity remaining % of control (active compounds read low), % at 10 µM; hit rate 70% among 2,400; AID 493221;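 active = choline transporter activity left, mean of duplicates at 10 µM, below buffer-only control mean minus 3 SD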;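 also: depolarization triggered by choline at its EC90 following an EC20 pre-addition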
HEK293 MPD ctr – activity in parental HEK293 cells lacking CHT; shares compounds with CHT inh; membrane potential dye, choline response; active = decrease or increase beyond buffer ±3SD; membrane potential ratio readout (active if shifted either direction beyond buffer ±3SD; no single direction) at 10 µM; hit rate 4% among 2,400; AID 493222;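 also: parental cells lack the transporter so any hit is non-specific; ratio is peak minus trough fluorescence over baseline after EC90 choline challenge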
Numbers stand for hits.

For O=C(COC(=O)c1ccccn1)NCc1ccc(Cl)cc1Cl the results were ANO1 activ inactive.
Screening O=C(N/N=C/c1cc(Br)ccc1O)c1ccncc1 returned CHT PAM inactive, CHT inh inactive, TMEM16A inh inactive and ANO1 activ inactive.
O=C(COc1ccccc1)Nc1c(C(=O)N2CCC(N3CCCCC3)CC2)oc2ccccc12 was read as CHT PAM inactive, CHT inh -7.5, TMEM16A inh inactive, ANO1 activ inactive, CHT inh conf 37% and HEK293 MPD ctr 3.7.
For Cc1[nH]nc2c1-c1nc3ccccc3nc1C(C)(C)C2 the results were CHT PAM inactive, CHT inh -4.97, TMEM16A inh 25, ANO1 activ inactive, CHT inh conf inactive and HEK293 MPD ctr inactive.
Screening CCOc1ccc([C@@H]2CC=C(C(=O)O)[C@H](c3cccc(Cl)c3)N2S(=O)(=O)c2ccc(C)cc2)cc1 returned CHT PAM inactive, CHT inh -6.1, TMEM16A inh inactive, ANO1 activ -6.9, CHT inh conf 62% and HEK293 MPD ctr inactive.
`O=C(CN(C(=O)c1csnn1)c1cccc(C(F)(F)F)c1)NCc1ccc(F)cc1` gave CHT PAM inactive, CHT inh inactive, TMEM16A inh inactive and ANO1 activ inactive.
CCOC(=O)c1c(NS(=O)(=O)Cc2ccccc2)sc2c1CCCC2 was read as CHT PAM inactive, CHT inh inactive, TMEM16A inh inactive and ANO1 activ inactive.
Screening CC(Sc1ccccc1)C(=O)N1CCN(S(=O)(=O)c2ccccc2)CC1 (stereo not given) returned CHT PAM inactive, CHT inh inactive, TMEM16A inh inactive and ANO1 activ inactive.
Screening COc1ccc(CNC(=O)CN(Cc2ccco2)C(=O)CNS(=O)(=O)c2ccc(C)cc2)cc1 returned CHT PAM inactive, CHT inh inactive, TMEM16A inh inactive and ANO1 activ inactive.
For CN(C)c1ccc(-c2nnn(CC(=O)N3c4ccccc4CCc4ccccc43)n2)cc1 the results were CHT PAM inactive, CHT inh -7.2, TMEM16A inh inactive, ANO1 activ inactive, CHT inh conf inactive and HEK293 MPD ctr inactive.
For O=C(CSc1nnc(-c2ccccc2NC(=O)c2ccccc2)o1)OC1CCCCC1 the results were CHT PAM inactive, CHT inh inactive, TMEM16A inh inactive and ANO1 activ inactive.
`CC(C)(C)S(=O)(=O)/C(C#N)=N/Nc1ccc(S(N)(=O)=O)cc1` gave CHT PAM inactive, CHT inh inactive, TMEM16A inh inactive and ANO1 activ inactive.
For CC1CCC2(CC1)NC(=O)N(NC(=O)c1cc3ccccc3o1)C2=O (stereo not given) the results were ANO1 activ inactive.
Screening Cc1ccccc1Nc1nc(N)nc(COC(=O)C(NC(=O)c2ccco2)C(C)C)n1 (stereo not given) returned CHT PAM inactive, CHT inh -6.2, TMEM16A inh inactive, ANO1 activ inactive, CHT inh conf inactive and HEK293 MPD ctr inactive.
Screening CC(C)(C)n1nnnc1C(c1ccc2ncccc2c1)N1CCC(O)CC1 (stereo not given) returned CHT PAM inactive, CHT inh -5.3, TMEM16A inh inactive, ANO1 activ inactive, CHT inh conf inactive and HEK293 MPD ctr inactive.
CCn1cc(CN(C)C(=O)CSc2nc(-c3ccco3)cc(C(F)(F)F)n2)c(C)n1 was read as CHT PAM inactive, CHT inh inactive, TMEM16A inh inactive and ANO1 activ inactive.
`CC1(C)CC(=O)/C(=C(\O)CCCN2C(=O)c3ccccc3C2=O)C(=NCC(=O)O)C1` gave CHT PAM inactive, CHT inh -5.4, TMEM16A inh inactive, ANO1 activ inactive, CHT inh conf inactive and HEK293 MPD ctr inactive.
`Cc1ccc(C(=O)O)cc1N=Cc1cc(Br)cc(Br)c1O` gave CHT PAM inactive, CHT inh -6.2, TMEM16A inh inactive, ANO1 activ inactive, CHT inh conf 59% and HEK293 MPD ctr inactive.
`Cc1nc2ccc(NS(=O)(=O)c3ccc(C)c(C)c3)cc2s1` gave CHT PAM inactive, CHT inh inactive, TMEM16A inh inactive and ANO1 activ inactive.
Screening CC(C)[C@H](NC(=O)c1ccccc1)C(=O)OCC(=O)c1ccc2c(c1)NC(=O)CO2 returned CHT PAM inactive, CHT inh -9, TMEM16A inh inactive, ANO1 activ inactive, CHT inh conf 33% and HEK293 MPD ctr inactive.
For CCC(=O)N1c2ccc(S(=O)(=O)N3CCN(CC)CC3)cc2CC1C (stereo not given) the results were CHT PAM inactive, CHT inh inactive, TMEM16A inh inactive and ANO1 activ inactive.
For COc1ccc(OC)c(Nc2ccc(C(=O)O)cc2[N+](=O)[O-])c1 the results were CHT PAM inactive, CHT inh -6.7, TMEM16A inh inactive, ANO1 activ inactive, CHT inh conf inactive and HEK293 MPD ctr inactive.
Screening CSc1nc2ccc(NS(=O)(=O)c3c(Cl)cccc3Cl)cc2s1 returned CHT PAM inactive, CHT inh inactive, TMEM16A inh inactive and ANO1 activ inactive.
Screening CC(=O)NN1C(=O)c2ccc(Oc3cccc([N+](=O)[O-])c3)cc2C1=O returned CHT PAM inactive, CHT inh -8.3, TMEM16A inh inactive, ANO1 activ inactive, CHT inh conf 23% and HEK293 MPD ctr inactive.
For COc1ccc(Cl)cc1C(=O)NNC(=O)c1ccncc1 the results were CHT PAM inactive, CHT inh inactive, TMEM16A inh inactive and ANO1 activ inactive.
O=c1oc2ccccc2c(O)c1Cc1cc(Cl)c2cccnc2c1O was read as CHT PAM inactive, CHT inh -7.3, TMEM16A inh inactive, ANO1 activ inactive, CHT inh conf 69% and HEK293 MPD ctr inactive.
Screening Cc1ccc(S(=O)(=O)N2CCC(=O)N(CCOCc3ccc(F)cc3)CC2)cc1 returned CHT PAM inactive, CHT inh -5.9, TMEM16A inh inactive, ANO1 activ inactive, CHT inh conf 54% and HEK293 MPD ctr inactive.
For Cc1ccccc1-c1cc(C(=O)Nc2sc(C)c(C)c2C(N)=O)c2ccccc2n1 the results were CHT PAM inactive, CHT inh inactive, TMEM16A inh inactive and ANO1 activ inactive.
For CC(C)Sc1nc2c(c(=O)[nH]1)C(c1cccs1)C1=C(CC(C)(C)CC1=O)N2 (stereo not given) the results were CHT PAM inactive, CHT inh -5.8, TMEM16A inh inactive, ANO1 activ inactive, CHT inh conf inactive and HEK293 MPD ctr inactive.
Screening CC1(C)CC2CC(C)(CN2C(=O)CCCN2C(=O)c3ccccc3C2=O)C1 (stereo not given) returned CHT PAM inactive, CHT inh -6.8, TMEM16A inh inactive, ANO1 activ inactive, CHT inh conf 48% and HEK293 MPD ctr inactive.
For O=C(On1c(-c2ccccc2)nc2ccccc2c1=O)c1ccco1 the results were CHT PAM inactive, CHT inh -9.7, TMEM16A inh 100, ANO1 activ inactive, CHT inh conf 57% and HEK293 MPD ctr inactive.
For COc1ccc(C2CC(c3ccc(C)cc3)=NN2C(=O)CCC(=O)O)cc1OC (stereo not given) the results were CHT PAM inactive, CHT inh inactive, TMEM16A inh inactive and ANO1 activ inactive.
O=C(CC(=O)c1ccccc1)Nc1ccccc1 was read as CHT PAM inactive, CHT inh inactive, TMEM16A inh inactive and ANO1 activ inactive.
